# In the library only some 2.4% were active in any assay of this set; here they are far more common.
# WT yeast gro inh = growth inhibition of WT yeast, mitochondrial fusion screen. mitochondrial fusion phenotypic screen, WT strain. inhibition, % at 10 µM. actives 2.1% (n = 190,000); in the data active = inhibition above about 58%; tested in S. cerevisiae
# Redox H2O2 prof = compounds producing H2O2 with reducing agent – biochemical, NIH compound library profiling, artefact control for MLSCN library redox annotation, primary screen; DTT-dependent redox cycling H2O2, phenol red/HRP absorbance; 100% = 100 µM peroxide control, 0% = buffer; AID 878; actives 0.03% (n = 200,000); activation, % at 10 µM;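 active = activation of at least 50% relative to the plate's high and low controls in the primary single-dose screen; inactive = activation below 50%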;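 also: compound incubated with DTT at 0.8 mM final as the reducing agent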
# zVAD death inh = L929 zVAD cell death inhibition. L929 zVAD necroptosis rescue, ATP luminescence, 24 h; with zVAD 60 µM. viability rescue, % at 10 µM. actives 0.38% (n = 220,000);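 active = activation, scaled between plate controls, above about 75%, limit read from the data; inactive = activation under that limit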;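 also: 0% = zVAD with DMSO and 100% = DMSO alone without zVAD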
# TNF necrop inh = blocks TNF-alpha induced death of Jurkat FADD-/- cells | Jurkat FADD-/- TNF necroptosis rescue, ATP luminescence, 24 h; 0 = TNF only, 100 = no-TNF cells | activation (protection from cell death), % at 10 µM | actives 0.068% (n = 220,000) | AID 463075;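 active = activation, meaning protection from cell death, of at least 50% relative to plate controls; inactive = activation below 50%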;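 also: necroptosis triggered by 40 ng/mL TNF-alpha added together with compound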
# PKD1 kinase inh = blocks activity of human protein kinase D1. PKD1 kinase fluorescence polarization assay. inhibition, % (concentration not given with the values). actives 0.056% (n = 200,000); in the data active = inhibition above about 50%
# Target sequence (Q15139 whole entry, looked up): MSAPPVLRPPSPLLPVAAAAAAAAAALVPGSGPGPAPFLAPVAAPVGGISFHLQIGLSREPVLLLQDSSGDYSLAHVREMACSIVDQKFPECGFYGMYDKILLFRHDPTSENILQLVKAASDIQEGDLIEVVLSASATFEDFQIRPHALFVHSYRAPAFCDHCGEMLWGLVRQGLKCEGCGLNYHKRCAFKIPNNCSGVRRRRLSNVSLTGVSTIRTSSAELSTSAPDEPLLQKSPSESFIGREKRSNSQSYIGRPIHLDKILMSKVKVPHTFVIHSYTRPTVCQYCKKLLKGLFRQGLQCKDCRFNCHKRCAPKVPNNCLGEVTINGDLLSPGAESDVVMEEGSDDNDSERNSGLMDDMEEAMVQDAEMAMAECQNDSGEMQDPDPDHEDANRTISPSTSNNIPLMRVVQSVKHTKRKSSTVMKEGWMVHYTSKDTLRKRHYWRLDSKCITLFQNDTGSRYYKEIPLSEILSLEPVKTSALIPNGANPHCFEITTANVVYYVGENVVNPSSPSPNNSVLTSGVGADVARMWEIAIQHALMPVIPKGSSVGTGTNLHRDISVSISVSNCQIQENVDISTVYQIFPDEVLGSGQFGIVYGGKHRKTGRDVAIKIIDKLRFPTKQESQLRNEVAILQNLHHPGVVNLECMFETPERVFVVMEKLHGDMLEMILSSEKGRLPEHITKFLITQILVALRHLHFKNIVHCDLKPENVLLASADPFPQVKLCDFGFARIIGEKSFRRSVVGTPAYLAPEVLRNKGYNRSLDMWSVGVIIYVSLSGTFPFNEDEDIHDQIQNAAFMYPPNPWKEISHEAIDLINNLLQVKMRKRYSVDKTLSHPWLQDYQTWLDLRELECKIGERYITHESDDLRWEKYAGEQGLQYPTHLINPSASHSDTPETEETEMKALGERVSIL
# PERK inh = blocks human PERK kinase | Q9NZJ5 | CHO PERK-DD fusion, SEAP luminescence translation reporter | inhibition, % at 5.6 µM | actives 0.17% (n = 220,000) | AID 1416;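 active = inhibition above the mean inhibition of all tested compounds plus 3 SD, set separately per screening campaign, cut at about 2.9% in these data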;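 also: PERK kinase domain activated by AP20187 dimerizer at 100 nM; 0% = DMSO with dimerizer and 100% = rapamycin at 8.4 µM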
# The depositor's hits bear a star; . = no result given.
SMILES,WT yeast gro inh,Redox H2O2 prof,zVAD death inh,TNF necrop inh,PKD1 kinase inh,PERK inh
O=C(Cn1nnc(-c2cccs2)n1)NCc1ccco1,3,0,0,0,1,2.9*
COc1ccc(C(C)(C)C)cc1NC(=O)c1ccoc1C,65*,2,1,2,-5,1
CCOP(=O)(OCC)C(Nc1ccc(F)cc1)c1ccccc1 (stereo not drawn),.,.,3,1,.,0
CCCCNC(=S)Nc1ccc(Oc2ccccc2)cc1,65*,0,-1,-5,-7,0
CC1CCCN(c2nc(-c3cccnc3)nc3scc(-c4ccccc4)c23)C1 (stereo not drawn),61*,1,1,2,-2,-1
CC(=O)NNC(=O)c1csc(-c2csc(C)n2)n1,.,.,0,1,.,2
CC(=O)N1N=C(c2cccc(Cl)c2)OC1c1ccc(C(C)C)cc1 (stereo not drawn),78*,0,0,0,-4,0
Cc1ccc(S(=O)(=O)N(C)C)cc1NC(=O)CSc1nnnn1-c1ccc(O)cc1,.,.,75,9,.,1
CCOc1cc(C2Nc3ccccc3C(=O)N2c2ccccc2OC)ccc1O (stereo not drawn),74*,0,0,0,-4,0
O=S(=O)(NCC(Nc1ccc(Cl)cc1)c1ccccc1)c1ccccc1 (stereo not drawn),83*,0,1,3,-5,0
O=C(c1ccc(Cl)cc1[N+](=O)[O-])N(Cc1ccccc1)Cc1ccccc1,61*,0,1,2,-11,0
CCn1c([N+](=O)[O-])nc2c1c(=O)[nH]c(=O)n2C,-1,-2,-2,51*,-6,1
Cc1ccc(Nc2nc(N)c([N+](=O)[O-])c(N3CCC(C)CC3)n2)cc1C,95*,-1,0,0,7,1
COc1ccc(N2C(=O)CN=C2Nc2nc(C)cc(C)n2)cc1,-5,2,1,0,0,1
Cc1ccc2oc(=O)c(/C=C(\O)c3ccco3)nc2c1,.,.,6,4,.,0
C(=N\Nc1nc2ccccc2s1)/c1ccccn1,.,.,31,-21,.,-2
Cc1c(N2C(=O)/C(=C\c3ccc(N(C)C)cc3)N(C)C2=S)c(=O)n(-c2ccccc2)n1C,11,0,-1,-2,-11,-1
COc1ccc(/C=C2\CCCC3C2=NC(=S)NC3c2ccc(OC)cc2)cc1 (stereo not drawn),72*,0,1,-11,-10,0
COC(=O)CCC(=O)NNC(=O)CCC(=O)Nc1cccc(Cl)c1C,-11,-3,1,2,-5,0
Cc1cccc2nc(-c3ccccc3)nc(N[C@@H](CO)c3ccccc3)c12,66*,0,2,5,-8,0
COCCn1c(SCc2nnc(-c3ccccc3)o2)nc2sc3c(c2c1=O)CCC3,97*,0,2,-1,-6,0
CCSc1nc2c(cnn2-c2ccccc2)c(=O)n1N,.,.,3,3,.,1
CN1\C(=C/C=C/C=C/C=[N+](C)C)C(C)(C)c2ccccc21,92*,-1,-1,-12,-7,0
CN(C)c1nc(N)c([N+](=O)[O-])c(NCCO)n1,-6,0,0,1,4,1
CCC(NC(=O)Nc1cc(C)on1)(C(F)(F)F)C(F)(F)F,.,.,1,3,.,3.2*
SMILES,WT yeast gro inh,Redox H2O2 prof,zVAD death inh,TNF necrop inh,PKD1 kinase inh,PERK inh
O=C(Cn1cc2c(n1)CCCCC2)Nc1ccccc1Br,.,.,1,1,.,-1
O=C(Nc1cccc(S(=O)(=O)NC2=NCCC2)c1)c1cc(-c2ccco2)nc2ccccc12,.,.,-1,-2,.,3.2*
O=c1c(Cl)c(NCc2ccccc2)cnn1C12CC3CC(CC(C3)C1)C2,-13,0,29,1,-5,0
CC(=O)Cc1nsc(NC(=O)c2ccc(-c3cc(Cl)ccc3Cl)o2)n1,71*,1,2,-2,-5,1
Cc1ccc(Cl)cc1N1CCN(S(=O)(=O)N2CCCCC2)CC1,73*,0,5,2,6,1
COc1ccc(OCC(O)Cn2cnc(-c3ccc(Br)cc3)c2)cc1 (stereo not drawn),-14,0,0,-1,3,0
CN(C)c1ccc2c(c1)Sc1cc(N(C)C)ccc1N2C(=O)c1ccccc1,.,.,0,1,.,-1
Nc1nc(SCC(=O)Nc2ccc(Cl)cc2)[nH]c(=O)c1-c1ccccc1,-3,0,4,0,0,1
CCOC(=O)N1CCC(N2Cc3cccc(C(=O)Nc4ccc(CC)cc4)c3C2=O)CC1,69*,-2,-1,-5,-7,-2
COc1ccc(/C=N/NC(=O)C2COc3ccccc3O2)cc1OC (stereo not drawn),4,-1,-1,1,-3,1
CN1/C(=C\C=Nc2ccc3ccccc3c2)C(C)(C)c2ccccc21,77*,1,0,-3,-12,-1
CC(=O)N/N=C/C1=CCC2CC1C2(C)C (stereo not drawn),13,-4,-2,0,-8,1
Oc1ccc(Cl)cc1-c1cc(-c2ccccc2Cl)[nH]n1,37,1,0,-2,-3,0
CN1N=C(c2ccc(F)c(F)c2)CSC1=NCc1ccccc1,69*,0,8,2,-2,0
c1ccc(Cn2c(SCc3cn4cccnc4n3)nnc2-c2ccco2)cc1,76*,-2,1,0,-3,1
O=C(O)C1C2C=CC(C2)C1C(=O)NCCCN1CCOCC1 (stereo not drawn),-18,2,0,-2,-9,3.0*
O=C(Nc1nccs1)c1cc(-c2ccccc2)nn1-c1ccccc1,7,0,1,0,-7,1
CC(Sc1nnc(NCc2ccccc2)s1)C(=O)Nc1ccc2c(c1)C(=O)c1ccccc1C2=O (stereo not drawn),21,2,4,80*,5,0
CCN(CC)S(=O)(=O)c1cc(C(=O)Nc2cc(Cl)ccc2N2CCN(C)CC2)ccc1Cl,65*,0,-1,-4,5,0
COc1cc(/C=C2\SC(=O)N(c3cccc(Cl)c3)C2=O)cc([N+](=O)[O-])c1O,56,-1,-1,-1,-6,1
CC1CN(c2ccccc2)CCN1Cc1nc(Cc2ccccc2)no1 (stereo not drawn),8,0,3,2,1,1
S=C1SCN(Cc2cccnc2)CN1Cc1cccnc1,.,.,2,-23,.,0
COc1ccc(C(=O)c2c(C(F)(F)F)oc3c2C(=O)c2ccccc2C3=O)cc1,92*,-2,12,-18,-1,0
CCOC(=O)c1[nH]c2ccc(Cl)cc2c1NC(=O)/C=C/c1ccc2c(c1)OCO2,-7,6,1,2,-8,1
C=CCOc1c(Br)cc(/C=N/Nc2ccc(C(=O)O)cc2)cc1OCC,63*,0,2,-1,0,1

# Bioassay records from PubChem BioAssay.
